D1 potentiator = enhances dopamine response at the human D1 receptor | P21728 | HEK293 TREx D1 cells, calcium flux, dopamine EC20 potentiation | potentiation, % at 10 µM | 360,000 compounds, 0.036% hits; in the data active means potentiation above about 30%; further: 0% is about no effect
Target sequence (P21728 whole entry, looked up): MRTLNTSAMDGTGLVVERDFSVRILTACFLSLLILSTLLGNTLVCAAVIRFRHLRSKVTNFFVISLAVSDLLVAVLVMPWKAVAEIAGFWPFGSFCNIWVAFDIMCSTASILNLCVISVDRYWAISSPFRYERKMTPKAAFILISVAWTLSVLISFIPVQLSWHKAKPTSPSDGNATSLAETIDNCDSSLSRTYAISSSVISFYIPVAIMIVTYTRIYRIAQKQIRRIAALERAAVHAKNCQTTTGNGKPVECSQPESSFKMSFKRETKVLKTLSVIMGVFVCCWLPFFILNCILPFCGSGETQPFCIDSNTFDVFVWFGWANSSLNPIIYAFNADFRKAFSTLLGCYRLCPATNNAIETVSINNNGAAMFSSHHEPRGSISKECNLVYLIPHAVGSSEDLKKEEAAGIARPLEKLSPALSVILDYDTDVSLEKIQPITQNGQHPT
TRHR enhancer = TRH receptor (human) allosteric enhancement. enhancement, % at 2 µM. P34981. 360,000 compounds, 0.66% hits. AID 493056. TRHR cells, fluo-8 calcium fluorescence, EC20 TRH enhancement; in the data active means enhancement above about 30%; further: 0% is about no effect
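Enhancer read-out: after compound pinning and an initial kinetic agonist-mode read, an EC20 of TRH (10 nM final) was injected and fluo-8 calcium signal (Ex 480/Em 530) followed at 1 s/cycle for 100 cycles in TRHR-expressing cells.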
TRHR agonist = TRH receptor (human) agonism | activation, % at 2 µM | TRHR cells, calcium flux fluo-8, FDSS agonist mode | AID 493084 | 360,000 compounds, 0.18% hits; further: 0% is about no effect
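TRHR-expressing cells, plated overnight in medium with 10% serum, were loaded with fluo-8 calcium dye at room temperature. After a 10 s baseline, library compound was pin-added and calcium release was recorded kinetically (ex 480/em 530) as agonist response.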
D1 ag = activates the human D1 dopamine receptor | AID 504660 | activation, % at 2 µM | HEK293 T-REx D1 cells, calcium flux, agonist mode | 360,000 compounds, 1% hits | P21728; further: 0% is about no effect
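Inducible HEK293 T-REx D1 cells, force-coupled to calcium signalling, were plated at 4000 cells/well with tetracycline and held overnight at 30 C. After no-wash calcium dye loading, compound-evoked calcium rise over 180 s flagged agonists.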
D1 antag = antagonists of human D1 dopamine receptor | P21728 | HEK293 TREx D1 cells, calcium flux, dopamine EC80; active compounds read low | activity change, negative = inhibition, % at 10 µM | 360,000 compounds, 3.2% hits | AID 504652; in the data active means activity change below about -30%; further: on the % scale 0 is the no-effect control and ±100 the full control effect
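Kinetic fluorescence of a calcium dye serves as the read-out. D1-expressing Hek293 Trex cells, induced overnight at 30 C, are exposed to compound for 180 s before an EC80 dopamine addition, then read 180 s further.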
An asterisk follows results filed as active; x = not tested or not shown; ! = not confirmed by another sample. An excerpt weighted towards active compounds, which were near 4.7% of everything screened. Unless noted, no stated cut-off is given here; in the data, active means activation above about 30%; inactive means the rest.

SMILES	D1 potentiator	TRHR enhancer	TRHR agonist	D1 ag	D1 antag
O=C(CSc1nnc2[nH]c(=O)cc(-c3ccccc3)n12)Nc1cc(C(F)(F)F)ccc1Cl	-2	-9	0	2	x
COc1ccc(-c2noc(CSc3nnc(C)n3-c3cccc(C)c3)n2)cc1	-2	-2	0	10	-34*
COc1ccccc1CNc1ccc(-c2nc(C)no2)cc1[N+](=O)[O-]	-2	-1	2	24	-17
CCN(c1ccccc1)S(=O)(=O)c1c(C)nc2scc(C)n2c1=O	3	7	-1	0	0
CC(C)(C)OC(=O)N1CCC(c2c(C(=O)Nc3ccc4c(c3)OCCO4)cnn2-c2ccc(Cl)cc2)CC1	3	4	1	4	18
CCOC(=O)N1CCN(C(=O)CSc2nc3c([nH]c4ccccc43)c(=O)n2CC)CC1	4	0	-1	0	-36*
CCCS(=O)(=O)c1c(S(=O)(=O)CCC)c2cnccn2c1C(=O)c1ccc(Cl)cc1	-2	33*	0	-1	-4
CN(C)C(=O)c1ccc(NC(=O)c2cccc(S(=O)(=O)N3CCCCCC3)c2)cc1	-3	3	0	3	-5
CCCn1c(SCc2nc(-c3ccccc3C)no2)nnc1-c1ccc(Cl)cc1	0	-6	2	23	5
CN(c1ccc(C(=O)NCCSCc2ccc(Cl)cc2)cc1)S(=O)(=O)c1ccccc1	5	5	-1	39*	-19
COC(=O)c1c(-c2ccc(Cl)cc2)noc1N1CCN(c2cccc(OC)c2)CC1	-2	7	1	1	-1
CN1CCc2c(sc3c2C(=O)NC(c2cccs2)N3)C1 (stereo not given)	-3	-2	2	8	-48*
CCOC(=O)c1ccc(NC(=O)COCc2cc(-c3ccc4c(c3)OCO4)on2)cc1	1	-2	1	10	-25
CCc1nc2ccccc2n2c(-c3ccc(C)cc3)c3c(=O)n(C)c(=O)n(C)c3c12	-1	-4	0	2	-17
C[C@H]1CN(S(=O)(=O)c2ccc3c(c2)OCCO3)CCN1S(=O)(=O)c1c(F)cccc1F	-2	39*	-1	1	-13
Cc1ccc(C)c(NC(=O)COC(=O)CCNC(=O)c2ccco2)c1	x	1	0	1	-50*
CCOc1ccc(NC(=O)CSc2oc(-c3cccs3)nc2S(=O)(=O)c2ccc(Cl)cc2)cc1	-1	-1	0	5	-18
COc1cc(NC(=O)CCn2cnc3ccccc3c2=O)cc(OC)c1	-3	3	0	0	2
CCC1CCCCN1C(=O)Cn1c(=O)n(-c2ccc(Cl)c(Cl)c2)c(=O)c2c(C)c(C(=O)N(C)C)sc21 (stereo not given)	0	-3	-1	0	-34*
Cc1ccc(CNC(=O)CCCCCn2c(=O)c3sccc3n(CC(=O)N3CCCCC3C)c2=O)cc1 (stereo not given)	-1	-5	-1	3	-4
CCCS(=O)(=O)c1nc(S(=O)(=O)c2ccc(Cl)cc2)c(N2CCC(O)CC2)s1	52*	-4	0	3	-16
Cn1c(N)c(-c2ccccc2)c2ccc([N+](=O)[O-])cc2c1=O	1	2	-2	242*	-17
CC(C)c1ccc(OCc2cc(=O)n3c(-c4ccccc4)csc3n2)cc1	-1	0	-2	4	4
COc1ccc(NC(=O)Nc2nnc(SCC(=O)Nc3cccc(C)c3C)s2)cc1	-3	3	0	7	x
O=C(CCCc1nc2ccccc2s1)N1CCN(c2ccccc2)CC1	-14	0	-1	0	-43*
SMILES	D1 potentiator	TRHR enhancer	TRHR agonist	D1 ag	D1 antag
COc1ccc(-c2cc(C(=O)Nc3c(C)nn(Cc4ccccc4Cl)c3C)no2)cc1OC	-15	3	0	10	-40*
COc1ccccc1/C=C/CN1CCCC(CO)(Cc2cccc(Cl)c2)C1 (stereo not given)	2	3	1	4	5
Cc1oc2c(C)c3oc(=O)c(CC(=O)N4CCCCC4)c(C)c3cc2c1C	2	-2	0	1	-10
O=C(NCCN1CCN(c2ccccc2)CC1)Nc1ccccc1Br	-6	1	0	1	-33*!
Cc1[nH]c2ccccc2c1/C=N/Nc1ccccn1	-1	7	0	3	-5
CN1CCN(S(=O)(=O)c2cc([N+](=O)[O-])ccc2N/N=C/c2ccc(Cl)cc2)CC1	-5	2	0	1	3
COc1cccc(-c2cccc(NC(=O)C3CCN(Cc4nccs4)CC3)c2)c1	-1	-5	0	0	-1
